The list is not random: actives were taken first. Their share in the collection is about 1.8%.
PAD4 FP inh: blocks human protein arginine deiminase 4; 330,000 tested, 0.41% active; Q9UM07; recombinant PAD4, RCA probe fluorescence polarization; AID 485272; inhibition, % at 6.36 µM;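 active = percent inhibition above a cutoff equal to the mean of all tested compounds plus 3 SD, cut at about 15% in these data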;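 also: 0% = PAD4 with RCA probe and DMSO and 100% = probe without PAD4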
PME-1 inh: blocks human protein phosphatase methylesterase 1. Q9Y570. recombinant PME-1, FP-Rh probe fluorescence polarization. inhibition, % at 5.9 µM. 320,000 tested, 0.53% active;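 active = inhibition above the campaign mean of all compounds plus 3 SD, cut at about 26% in these data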;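 also: competitive labeling of PME-1 active site by serine hydrolase directed probe; 0% = PME-1 with DMSO and 100% = wells lacking PME-1 enzyme; inhibitors block probe labeling so polarization falls and inhibition rises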
Target sequence (Q9Y570 whole entry, looked up): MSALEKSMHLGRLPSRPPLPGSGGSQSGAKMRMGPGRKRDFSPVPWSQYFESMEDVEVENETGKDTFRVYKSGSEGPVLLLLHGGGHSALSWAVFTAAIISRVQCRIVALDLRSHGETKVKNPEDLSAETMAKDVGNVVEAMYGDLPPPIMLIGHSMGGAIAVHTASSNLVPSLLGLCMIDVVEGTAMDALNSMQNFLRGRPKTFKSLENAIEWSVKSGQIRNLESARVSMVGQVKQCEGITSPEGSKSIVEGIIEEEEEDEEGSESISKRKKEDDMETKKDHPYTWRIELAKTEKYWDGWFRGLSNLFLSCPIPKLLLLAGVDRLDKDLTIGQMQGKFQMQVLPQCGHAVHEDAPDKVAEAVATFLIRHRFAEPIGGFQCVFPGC
GSTO1 inh: counter-screen for RBBP9 inhibitors: inhibitors of human GSTO1 | recombinant GSTO1, activity-based probe fluorescence polarization | 300,000 tested, 1.1% active | inhibition, % at 5.96 µM | P78417;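 active = inhibition above the campaign mean inhibition plus 3 SD, cut at about 35% in these data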;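 also: 0% = GSTO1-1 with DMSO and 100% = wells lacking GSTO1-1 enzyme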
LYPLA1 inh: blocks human lysophospholipase 1, a PME1 counter-screen. O75608. recombinant LYPLA1, FP-Rh probe fluorescence polarization. inhibition, % at 5.9 µM. 320,000 tested, 0.16% active;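 active = inhibition above the mean of all tested compounds plus 3 SD, set per campaign, cut at about 14% in these data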;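 also: inhibitors block serine hydrolase probe labeling of LYPLA1 so polarization falls; 0% = enzyme with DMSO and 100% = wells lacking LYPLA1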
Fam108B inh: Fam108B inhibition, counter-screen for RBBP9 inhibitors; recombinant Fam108B, FP-Rh probe fluorescence polarization; inhibition, % at 9.51 µM; 300,000 tested, 0.33% active; AID 1947;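 active = inhibition above the screen mean inhibition plus 3 SD, computed separately per campaign, cut at about 18% in these data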;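 also: inhibitors lower polarization as less probe binds the enzyme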
LYPLA2 counter: counter-screen for PME1 inhibitors: inhibitors of human LYPLA2; O95372; recombinant LYPLA2, FP-Rh probe fluorescence polarization; inhibition, % at 5.9 µM; 320,000 tested, 0.38% active; AID 2177;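 active = inhibition above the screen-wide mean plus 3 SD, limit set per campaign, cut at about 26% in these data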;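 also: 0% = LYPLA2 with DMSO and 100% = wells lacking LYPLA2 enzyme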
Target sequence (O95372 whole entry, looked up): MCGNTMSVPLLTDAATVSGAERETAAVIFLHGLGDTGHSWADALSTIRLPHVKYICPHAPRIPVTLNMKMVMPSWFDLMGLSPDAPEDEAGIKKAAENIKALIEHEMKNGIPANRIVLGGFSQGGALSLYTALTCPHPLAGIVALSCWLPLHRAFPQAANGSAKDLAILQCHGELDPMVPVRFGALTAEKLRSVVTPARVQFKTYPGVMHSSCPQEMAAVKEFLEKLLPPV
LYPLA1 conf: counter-screen for PME1 inhibitors: confirmation of human LYPLA1 inhibitors; AID 2233; recombinant LYPLA1, FP-Rh probe fluorescence polarization; inhibition, % at 5.9 µM; shares compounds with LYPLA1 inh; 480 tested, 69% active;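 active = mean inhibition across replicates above the hit cutoff set in the primary screen, cut at about 15% in these data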;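 also: loss of FP-Rh probe labeling of LYPLA1 seen as lower polarization; 0% = LYPLA1 with DMSO and 100% = wells lacking LYPLA1 enzyme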
LYPLA2 confirm: counter-screen for PME1 inhibitors: confirmation of human LYPLA2 inhibitors; shares compounds with LYPLA2 counter; recombinant LYPLA2, FP-Rh probe fluorescence polarization; inhibition, % at 5.9 µM; 1,100 tested, 72% active; AID 2232;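 active = mean inhibition across replicates above the hit cutoff set in the primary screen, cut at about 26% in these data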;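 also: blocked labeling of the enzyme by serine hydrolase FP-Rh probe lowers polarization; 0% = enzyme with DMSO and 100% = wells lacking LYPLA2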
The depositor's hits bear a star; . = not tested or not shown.

SMILES	PAD4 FP inh	PME-1 inh	GSTO1 inh	LYPLA1 inh	Fam108B inh	LYPLA2 counter	LYPLA1 conf	LYPLA2 confirm
CC(=O)N1CCC2(CC1)C/C(=N\NC(=S)Nc1ccc(C)cc1)c1cc(O)ccc1O2	-1.3	4.2	-16.7	22.4*	6.2	49.5*	31.5*	54.1*
Cc1ccc(S(=O)(=O)NCCNc2ccc(Br)c(C)c2)cc1	-3.1	.	.	.	.	.	.	.
COc1ccc(C(CNC(=O)c2cc(S(=O)(=O)N3CCCC3)ccc2Cl)N2CCCC2)cc1 (stereo unspecified)	-1.5	-0.8	.	-1.5	.	-5.4	.	.
CN(C)c1ccc(S(=O)(=O)NCC(=O)N2CCN(c3ccccc3)CC2)cc1[N+](=O)[O-]	-3.2	7.7	7.9	18.0*	0.9	28.0*	23.6*	26.4*
CCc1ccc(CNc2ccc3c(c2)ncn3CC)cc1	3.2	2.4	3.6	3.7	0.2	10.5	.	.
CCN1C(=O)[C@H]2[C@@H](c3ccc(C)cc3)N3C(=O)N(c4cccc(Br)c4)C(=O)[C@@]3(CC(C)C)[C@H]2C1=O	7.4	-1.3	-0.5	-0.6	-4.6	4.4	.	.
COc1ccc(N2CCN(C(=O)CCCCCn3c(=O)[nH]c4ccsc4c3=O)CC2)cc1	1.2	0.5	3.3	18.6*	-0.1	26.6*	45.5*	28.7*
CCCN(C(=O)Cc1coc2cc(OC)ccc12)C1CCS(=O)(=O)C1 (stereo unspecified)	0.6	.	.	.	.	.	.	.
O=C(c1ccc2n[nH]nc2c1)N1CCN(c2ccc(C(F)(F)F)cn2)CC1	-5.9	0.1	.	66.5*	.	61.9*	57.7*	70.1*
O=C1c2ccccc2-c2onc3c(N4CCN(CCO)CC4)cc(N4CCN(C(=O)c5ccco5)CC4)c1c23	14.4	15.9	36.8*	16.6*	8.9	19.6	9.5	.
C/C(=C\c1ccccc1)CN1CCN(c2cccc(Cl)c2)CC1	-3.7	-4.7	5.4	24.7*	-0.2	37.4*	42.5*	44.1*
COc1ccc(OCC(O)CN2CCC(CN3C(=O)c4cccc5cccc(c45)C3=O)CC2)cc1 (stereo unspecified)	1.4	-2.9	25.0	20.0*	-2.7	68.6*	23.1*	69.3*
Cc1ccc(C)c(C(=O)CCC(=O)N2CCN(c3cccc(C(F)(F)F)c3)CC2)c1	-1.1	4.5	.	37.5*	.	56.9*	44.1*	64.1*
Cc1ccc(CN2CCN(/N=C/C=C/c3ccccc3[N+](=O)[O-])CC2)cc1	-2.7	-3.7	8.6	32.9*	3.5	71.1*	52.6*	76.7*
O=C(NC(=S)Nc1sc2c(c1C(=O)O)CCCC2)c1ccccc1	-2.4	0.1	-65.0	78.2*	7.0	96.0*	71.4*	87.3*
OC(COc1ccc(Cl)cc1)CN1CCN(c2cccc(Cl)c2)CC1 (stereo unspecified)	4.0	1.8	-10.6	19.8*	3.5	58.6*	27.1*	61.8*
C=CC(n1cncn1)C(O)(c1ccccc1)c1ccccc1 (stereo unspecified)	-3.5	0.1	2.2	-2.3	1.8	-3.0	.	.
COCCNC(=O)CN1C(=O)COc2ccc(S(=O)(=O)N3CC(C)CC(C)C3)cc21 (stereo unspecified)	0.0	6.2	2.6	0.1	1.3	0.6	.	.
COc1ccc(CC(C)N2CCN(Cc3ccccc3)CC2)cc1OC (stereo unspecified)	1.8	-2.2	-4.1	25.5*	-4.6	27.6*	5.1	-3.7
COc1ccc2c(c1)C(=O)[C@H](O)[C@@H](c1ccc(OC)c(Br)c1)O2	-1.4	19.4	4.7	44.1*	-0.4	92.6*	41.5*	93.1*
Cc1cc(OCC(=O)Nc2ccccc2N2CCOCC2)c(C(C)C)cc1Cl	-0.4	-4.0	.	-4.6	.	-4.1	.	.
Cc1ccc(C(=O)NNC(=O)c2ccccc2O)cc1S(=O)(=O)N1CCCCC1	6.7	4.0	7.2	0.0	1.0	1.5	.	.
Cc1noc(C)c1NC(=O)Nc1cccc2c1O[C@@H](CN(C)C(=O)Nc1ccc3c(c1)OCO3)[C@@H](C)CN([C@H](C)CO)C2=O	2.4	.	.	.	.	.	.	.
CC(C)(C)OC(=O)NCCc1nnc(SCc2c(Cl)cccc2Cl)o1	-0.4	-1.1	6.9	2.1	2.3	8.8	.	.
CC(=O)c1ccc(N2CCN(C(=O)c3ccc(C(=O)c4ccccc4)cc3)CC2)cc1	0.5	0.7	.	20.6*	.	55.4*	36.0*	64.9*
SMILES	PAD4 FP inh	PME-1 inh	GSTO1 inh	LYPLA1 inh	Fam108B inh	LYPLA2 counter	LYPLA1 conf	LYPLA2 confirm
Cn1nnc(NC(=S)NC(=O)c2cccc3ccccc23)n1	3.0	-3.8	0.8	0.1	-1.5	-6.8	.	.
O=C(CCCCn1c(=O)[nH]c2ccccc2c1=O)N1CCN(c2cccc(C(F)(F)F)c2)CC1	4.3	-1.2	3.6	19.9*	2.1	83.2*	21.8*	72.6*
COc1cc(COc2ccc3c(C)c(Cc4ccccc4)c(=O)oc3c2)cc(OC)c1OC	3.1	-1.9	1.1	17.3*	-6.5	50.5*	36.2*	57.5*
COC(=O)C(COC(=O)c1c(F)cccc1F)NC(=O)c1c(F)cccc1F (stereo unspecified)	-1.8	1.2	-2.0	6.4	3.7	4.6	.	.
Cc1noc(C)c1C(=O)OCC(=O)Nc1cccc(S(N)(=O)=O)c1	3.3	4.7	4.0	2.6	2.5	1.9	.	.
Cc1cc(OCc2cc(C(=O)N3CCC(Oc4cccnc4)CC3)no2)cc(C)c1Cl	-3.3	4.7	-4.3	30.4*	-0.6	59.5*	33.2*	62.1*
c1ccc(CN2CCN(CCCNc3ccc4nnc(-c5ccccc5)n4n3)CC2)cc1	4.9	2.8	2.2	36.0*	-1.7	38.5*	38.2*	29.0*
COc1ccc(-n2nc(C(=O)NCC(=O)N3CCN(c4cccc(Cl)c4)CC3)c3ccccc3c2=O)c(OC)c1	3.5	4.3	-4.2	49.3*	-3.7	82.8*	49.0*	68.5*
CCOC(=O)C1=CN(Cc2ccco2)S(=O)(=O)N(CC)C1c1cccc(OC)c1 (stereo unspecified)	-2.1	.	.	.	.	.	.	.
CCS(=O)(=O)c1ccc(O)c(NC(=O)c2ccc(S(=O)(=O)N3CCCCCC3)cc2)c1	-2.3	.	.	.	.	.	.	.
Cc1noc(C)c1S(=O)(=O)N(C)C[C@H]1Oc2c(NC(=O)NC(C)C)cccc2C(=O)N([C@H](C)CO)C[C@@H]1C	-0.7	.	.	.	.	.	.	.
CSc1cccc(CN2CCC(Oc3cccc(C(=O)N4CCCC4)c3)CC2)c1	-2.6	2.5	-2.6	1.8	0.0	9.0	.	.
CCOc1cc(/C=C2/SC(=S)N(Cc3ccccc3)C2=O)ccc1O	-69.8	-177.8	-115.5	-26.5	-40.3	-46.5	.	.
COC(C)(C)[C@@H](O)COc1c2ccoc2cc2oc(=O)ccc12	-4.4	-2.1	.	-5.6	.	-11.7	.	.
CC(C)(C)OC(=O)NCCCCCc1nnc(SCc2c(F)cccc2Cl)o1	-2.4	-13.0	6.5	24.8*	1.8	40.4*	40.6*	43.6*

Bioassay records (PubChem BioAssay)
